CtBP-E1A inh: blocks the CtBP interaction with E1A | AlphaScreen GST-E1A/His-CtBP binding, 1536-well; stronger effect = lower value | activity change, % (no concentration beside the values) | 340,000 compounds, 0.49% hits | AID 651724; in the data active means activity change below about -65%; inconclusive means mostly about -30% to -63%
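In 5 uL wells, 23 nL compound meets equimolar GST-E1A and His-CtBP (5X stock 125 nM each) for 2 h, 37 °C. Beads (5X, 50 ug/mL) then 1 h, 37 °C, dark.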
TDP1 block: blocks human tyrosyl-DNA phosphodiesterase 1 | Potency, µM (doses to about 130 µM), most hits filed as inhibitors | recombinant TDP1, AlphaScreen DNA substrate cleavage | Q9NUW8 | 350,000 compounds, 0.28% hits; further: nearly all actives have a fitted effect of over 40% in size
Target sequence (Q9NUW8 whole entry, looked up): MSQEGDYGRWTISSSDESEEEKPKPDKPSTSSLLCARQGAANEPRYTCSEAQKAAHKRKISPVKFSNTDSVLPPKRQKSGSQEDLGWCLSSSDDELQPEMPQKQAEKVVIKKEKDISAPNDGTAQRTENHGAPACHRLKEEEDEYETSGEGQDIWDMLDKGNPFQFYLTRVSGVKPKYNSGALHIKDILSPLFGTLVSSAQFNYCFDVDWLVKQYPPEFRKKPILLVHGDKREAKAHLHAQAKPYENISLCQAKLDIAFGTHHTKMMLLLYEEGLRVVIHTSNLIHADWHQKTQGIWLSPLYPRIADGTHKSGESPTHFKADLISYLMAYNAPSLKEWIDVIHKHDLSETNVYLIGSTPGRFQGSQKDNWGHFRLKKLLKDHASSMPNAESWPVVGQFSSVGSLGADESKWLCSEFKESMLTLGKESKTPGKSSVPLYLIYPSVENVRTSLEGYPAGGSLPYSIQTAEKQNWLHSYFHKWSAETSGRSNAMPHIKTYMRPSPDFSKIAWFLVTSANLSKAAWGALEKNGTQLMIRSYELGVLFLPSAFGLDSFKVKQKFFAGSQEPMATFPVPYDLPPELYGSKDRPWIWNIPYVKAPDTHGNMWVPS
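Signal: AlphaScreen proximity between streptavidin donor and anti-FITC acceptor beads on intact substrate. Reaction: Tdp1 1 nM, substrate 15 nM final, 5 min RT after 15 min compound preincubation.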
IL-1B inflam inh: blocks inflammasome-driven IL-1 beta release | AID 743279 | THP-1 LPS/ATP IL-1B secretion, AlphaLISA, 16 h; stronger effect = lower value | 360,000 compounds, 4.7% hits | activity change, % at 57.5 µM; in the data active means activity change below about -50%; inconclusive means mostly about -30% to -49%
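Secreted IL-1B measured by AlphaLISA bead assay after 16 h compound exposure of THP-1 cells; compounds (final up to 57.5 uM) added 1 h before LPS (250 ng/mL) and ATP (1.25 mM) stimulation; lower signal means less secretion.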
Six1-Eya2 blk: Six1/Eya2 interaction inhibition; 360,000 compounds, 0.56% hits; Q15475+O00167; AID 651725; activity change, % (test concentration not listed); AlphaScreen GST-Six1/His-Eya2 binding, biochemical; stronger effect = lower value; in the data active means activity change below about -65%; inconclusive means mostly about -30% to -63%
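Compounds are tested against tagged Six1 and Eya2 proteins bridged by glutathione donor and nickel acceptor beads; after a one-hour incubation at 37 °C without light, AlphaScreen emission is recorded.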
DT40 TDP1 no CPT: qHTS for Inhibitors of human tyrosyl-DNA phosphodiesterase 1 (TDP1): qHTS in cells in absence of CPT; DT40 Tdp1-/- hTDP1 cells, no CPT, ATP luminescence, 48 h; 420,000 compounds, 15% hits; Potency, µM (top dose mostly 46.2 µM), most hits filed as inhibitors; further: nearly all actives have a fitted effect of over 55% in size
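Chicken DT40 Tdp1-/- cells complemented with human TDP1, screened without camptothecin (DMSO vehicle only), 400 cells/well. Compounds pin-transferred, cells incubated at 37 °C for at least 48 hr. Growth read as ATP-dependent luminescence (CellTiter-Glo, 30 min at RT).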
DT40 TDP1 CPT: growth inhibition of DT40 Tdp1-/-;hTDP1 cells with camptothecin (screen for TDP1 inhibitors). chicken DT40 Tdp1-/-;hTDP1 cells + 20 nM CPT, ATP luminescence, 48 h. AID 686979. 420,000 compounds, 12% hits. Potency, µM (top dose mostly 46.2 µM), most hits filed as inhibitors; further: nearly all actives have a fitted effect of over 55% in size
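Cell growth measured by CellTiter-Glo luminescence after a minimum 48 h, 37 C compound exposure with 20 nM CPT in Tdp1-knockout DT40 cells stably expressing hTDP1, seeded 400/well; qHTS titration format.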
Hits are given with their value; – = inactive; ? = inconclusive; · = not tested or not shown. Only some compounds are listed: those with a hit (about 18% of all), similar ones and a draw of the others. Unless noted, the call rests on the fitted dose curve; in most records, active means well fitted curve in the direction sought with a large enough effect; inconclusive means small, poorly fitted or top-dose-only effect, or another doubt; inactive means no such curve, though single readings can be large; an effect the other way counts as inactive or inconclusive.

SMILES | CtBP-E1A inh | TDP1 block | IL-1B inflam inh | Six1-Eya2 blk | DT40 TDP1 no CPT | DT40 TDP1 CPT
CCOC(=O)c1ccccc1NC(=O)CSc1nc2c(c(=O)n(C)c(=O)n2C)n1C | · | – | · | · | · | ·
CC1Cc2ccccc2N1C(=O)Cn1cnc2c1c(=O)n(C)c(=O)n2C (stereo not drawn) | – | – | – | – | 23µM | ?
CCCOC(=O)c1c(NC(=O)C(C)Sc2nc(-c3ccccc3)cc(C(F)(F)F)n2)sc(C(=O)N(C)C)c1C (stereo not drawn) | · | – | · | · | 15µM | ?
CC(=O)Nc1ccc(S(=O)(=O)N(C)CC(=O)N/N=C/c2ccc(C(=O)O)cc2)cc1 | · | · | – | – | – | –
Cc1onc(-c2ccccc2Cl)c1C(=O)Nc1cccc2nsnc12 | – | · | – | – | ? | ?
CC(=O)Nc1ccc(C(=O)CN2C(=O)NC3(CCCc4ccccc43)C2=O)c(F)c1 (stereo not drawn) | – | – | – | – | – | –
O=C(CSc1nnc(-c2cccs2)n1-c1ccccc1)N1CCOCC1 | – | – | – | – | – | –
CCn1cc(/C=N\NC(=O)c2ccc3c(c2)c(C)c(C)n3Cc2ccccc2)c(C)n1 | – | – | – | ? | 16µM | 13µM
CCCOc1ccc(C2=NC(c3ccncc3)=Nc3ccc(C)cc3N2)cc1 | · | – | · | · | ? | ?
O=C(c1cccc(S(=O)(=O)N2CCCC2)c1)N1CCN(c2ncccn2)CC1 | – | – | – | – | – | –
Cc1c(O)c(CN2CCCCC2)cc2c1oc(=O)c1ccccc12 | – | – | ? | – | 26µM | ?
O=C(Nc1cccc(Cl)c1)OCCN1CCN(Cc2ccccc2)CCC1=O | – | – | – | – | 18.4µM | ?
c1cncc(-c2nc(Oc3ccc(-c4nnco4)cc3)c3c4c(sc3n2)CCCC4)c1 | · | – | · | · | · | ·
Cc1nn(-c2ccccc2)c(-c2ccccc2[N+](=O)[O-])c1CC#N | – | · | – | – | 16.4µM | ?
Cc1cccc(-n2nc([N+](=O)[O-])c(=NCc3cccnc3)n2O)c1 | – | – | – | – | ? | 12µM
CCc1ccc(/C=N/NC(=O)c2cc(-c3ccncc3)nc3ccccc23)s1 | – | – | – | – | 3.26µM | 4.61µM
O=S(=O)(Nc1cccc(F)c1)c1ccc2[nH]c3c(c2c1)CCCCC3 | · | – | · | · | ? | 21µM
CC(=O)c1cn(-c2ccc([N+](=O)[O-])cc2)c(=O)n(C)c1=O | – | · | – | – | – | –
COc1ccc2ccc3c(c2c1)N=CC1(O3)N(C)c2ccccc2C1(C)C (stereo not drawn) | – | – | – | – | 23µM | ?
Cc1cc(C)c(-c2csc(-c3cc4ccccc4oc3=O)n2)cc1C | · | – | · | · | ? | –
CCOc1cc(S(=O)(=O)N(CC)CC)ccc1Cl | – | – | – | – | – | –
Cc1nn(-c2ccccc2)c(Cl)c1/C=N/NC(=O)CCNc1n[nH]c(=O)[nH]c1=O | – | – | – | – | – | –
CN(C)c1ccc(/C=C/C=C2/SC(=S)N(c3ccccc3)C2=O)cc1 | -66 | – | ? | -69 | 8.2µM | 18µM
Cc1cccc(N)c1-c1c(C)cccc1N | – | – | – | – | – | –
COc1ccc(-n2c(=O)c(-c3cc(F)cc(F)c3)nc3cnc(N4CCNCC4)nc32)cc1 | · | · | · | · | 20.6µM | 14.6µM
SMILES | CtBP-E1A inh | TDP1 block | IL-1B inflam inh | Six1-Eya2 blk | DT40 TDP1 no CPT | DT40 TDP1 CPT
O=C(Nc1ccc(S(=O)(=O)N2CCCCCC2)cc1)c1cc(=O)c2ccccc2o1 | · | – | · | · | ? | ?
O=C(NCC1CCCO1)c1ccc(Br)s1 (stereo not drawn) | – | – | – | – | – | –
Cc1cc(=O)n(Cc2ccccc2)c2ccccc12 | · | · | – | – | ? | ?
O=C(/C=C/c1ccccc1)N1CCN(c2c(Cl)cccc2[N+](=O)[O-])CC1 | – | – | ? | ? | 16µM | 23µM
CCn1c(=NC(=O)CS(=O)(=O)c2ccc(F)cc2)sc2cccc(OC)c21 | – | · | – | – | 18.4µM | 14.6µM
Clc1cccc(Nc2ncnc3c2cnn3-c2ccccc2)c1 | – | – | – | – | ? | ?
Cc1cc(C(=O)COC(=O)/C=C/c2cccc(F)c2)c(C)n1C | – | – | – | – | – | –
CCc1c(C(=O)N/N=C/c2ccc(OCc3ccc(F)cc3)c(OC)c2)nnn1-c1nonc1N | – | – | – | – | 5.8µM | 23.1µM
O=C(Nc1nc(-c2ccncc2)cs1)c1ccc(F)cc1 | – | – | ? | – | – | –
CNC(=S)N(Cc1ccc(OC)cc1)C1CC(=O)N(c2ccc(Cl)cc2)C1=O (stereo not drawn) | · | – | – | – | 18µM | 16µM
CCC(=O)n1nc(-c2ccc(Cl)cc2)nc1NCc1ccccc1 | – | – | – | – | 16.4µM | 14.6µM
C=CCN1C(=O)/C(=N/n2cnnc2)c2ccccc21 | – | – | – | – | 4.61µM | 5.8µM
Cc1[nH]n(-c2nc(-c3ccc(Cl)cc3)cs2)c(=O)c1N=Nc1ccc(O)cc1 | · | – | -51 | – | 5.8µM | 2.6µM
O=C(NC(c1ccc2ccccc2n1)c1cccs1)C1CCN(Cc2cccc(C(F)(F)F)c2)CC1 (stereo not drawn) | – | · | -66 | – | 10µM | 7.3µM
Cc1cccc(NC(=S)NCCC(C)C)c1 | – | – | – | – | ? | –
C[C@@H]1CN([C@H](C)CO)C(=O)c2cc(NC(=O)Cc3cn(C)c4ccccc34)ccc2O[C@H]1CN(C)S(=O)(=O)c1ccc(F)cc1 | ? | – | – | – | ? | ?
Cc1ccc(CNC(=O)c2cnn(-c3ccc(F)cc3F)c2C2CCN(C(=O)OC(C)(C)C)CC2)cc1 | · | – | · | · | ? | ?
COc1ccc(CCNC(=O)CN(c2ccc(OC)cc2)S(C)(=O)=O)cc1 | – | – | – | – | – | –
Cc1ccc(CN=C(N)Nc2nc(C)cc(C)n2)cc1 | – | – | -52.1 | – | 3.26µM | 6.51µM
CCCCc1ccc(NC(=O)CSC2=C(C#N)C(c3ccco3)C3=C(CCCC3=O)N2)cc1 (stereo not drawn) | – | – | -86 | – | ? | ?
COc1ccc(CN(C)Cc2cc(=O)oc3cc(C)c(C(C)C)cc23)cc1OC | – | – | -57.7 | – | ? | ?
CN(C)C(=O)N1CCC(C(=O)N2CCCC(C(=O)c3ccc(C(C)(C)C)cc3)C2)CC1 (stereo not drawn) | · | · | – | – | 16µM | ?
O=[N+]([O-])c1ccccc1-n1cnc2ccccc21 | – | – | – | – | ? | –
Cc1oc2ccc(O)c(CN(C)Cc3ccccc3)c2c1C(=O)Nc1cccc(C(F)(F)F)c1 | · | – | · | · | 5.2µM | 5.8µM
CC(C)(C)c1ccc(C(O)c2ncc(-c3cccc(F)c3)[nH]2)cc1 (stereo not drawn) | ? | · | – | – | ? | 14.6µM
Cc1ccccc1NC(=O)C1Cc2ccccc2CN1C(=O)OCc1ccccc1 (stereo not drawn) | – | – | – | – | 21µM | ?
COc1ccccc1NC(=O)c1nnn(CC(=O)Nc2cc(C)cc(C)c2)c1N | · | – | – | – | – | –

Source: PubChem BioAssay
